The values below come from the supplement of paper PMC13380429.

The test system of experiment [1] is Vero E6 infected with SARS-CoV-2. The experiment is described as follows: morphology score (similarity to uninfected cells); higher = more like uninfected cells. To be noted: 24 h.
For experiment [2] the test system is unchanged. The experiment in a line: SARS-CoV-2 infection rate relative to infected DMSO; higher = more infection, active = 60 or less. To be noted: 24 h.

`C[C@@H]1C[C@H]2[C@@H]3C[C@H](F)C4=CC(=O)C=C[C@]4(C)[C@@]3(F)[C@@H](O)C[C@]2(C)[C@@]1(O)C(=O)COC(=O)C(C)(C)C` [flumethasone-pivalate] (10 µM) showed a morphology score in experiment [1] of 0.324. In addition, the SARS-CoV-2 infection rate in experiment [2] was 80% (inactive).
`Cc1c(C)c(NCC(=O)N(C)C2CCN(Cc3ccc(C(N)=O)cc3)CC2)c(C)c(C)c1N` (10 µM) came in with a morphology score in experiment [1] of 0.211. In experiment [2], the SARS-CoV-2 infection rate was 91% (inactive).
On to `O=c1oc(-c2ccc(C(F)(F)F)cc2)nn1Cc1cc(Cl)ccc1O` (10 µM), for which, in experiment [1], the morphology score was found to be 0.593. Besides, the SARS-CoV-2 infection rate in experiment [2] is 39.5% (active).
In the same order, the values of `CC(C)(N)CC12CC3CC(CC(C3)C1)C2` [somantadine] (10 µM) are 0.178 and 96% (inactive).
In the same order, the values of `N[C@]1(C(=O)O)CC[C@@H](C(=O)O)C1` (10 µM) are 0.188 and 82% (inactive).
On the same counts, the results for `O=C(O)c1cc(/N=N/c2ccc(S(=O)(=O)Nc3ccccn3)cc2)ccc1O` [sulfasalazine] (10 µM) are 0.0447 and 105% (inactive).
In turn, `CC(C)c1cc(-c2n[nH]c(=O)n2-c2ccc3c(ccn3C)c2)c(O)cc1O` [ganetespib] (0.833333 µM) registered a morphology score in experiment [1] of 0.0711. For the same compound, the SARS-CoV-2 infection rate in experiment [2] is 111% (inactive).
On the same counts, the results for `NC[C@@](O)(c1ccc(Cl)cc1)c1ccc(-c2cn[nH]c2)cc1` (10 µM) are 0.174 and 108% (inactive).
In the same order, the values of `CCOC(=O)[C@@H](C)Oc1cccc2c(=O)n(CC(=O)Nc3ccc4c(c3)OCCO4)ccc12` (10 µM) are -0.204 and 108% (inactive).
Regarding `O=C1NCCNC1c1cccs1` (centres undefined) [tenilsetam] (10 µM), the morphology score in experiment [1] came out at 0.095. Also, the SARS-CoV-2 infection rate in experiment [2] was 106% (inactive).
With `O=C(c1cncc(Br)c1)N1CCC(N2CCCC2)CC1` (10 µM), the morphology score in experiment [1] is 0.146. The SARS-CoV-2 infection rate in experiment [2] is 108% (inactive).
On the same counts, the results for `O=C(N[C@@H](Cc1c[nH]c2ccccc12)C(=O)O)c1ccc(Cl)cc1` [benzotript] (10 µM) are -0.049 and 104% (inactive).
In the same order, the values of `Nc1ccc(F)cc1NC(=O)c1ccc(CNC(=O)/C=C/c2cccnc2)cc1` [chidamide] (0.833333 µM) are -0.0654 and 107% (inactive).
`COc1ccc(OC)c2c(=S)c3ccccc3[nH]c12` (10 µM) yielded a morphology score in experiment [1] of -0.0609. In experiment [2], the SARS-CoV-2 infection rate was 106% (inactive).
On the same counts, the results for `CCCCCCCCCCCCCCCc1cccc(OCC(=O)NCCO)c1` (10 µM) are -0.00804 and 106% (inactive).
In the same order, the values of `CN1C(=O)C(N2CCCCC2)S/C1=C\C(=O)O` (centres undefined) [ozolinone] (10 µM) are 0.00951 and 108% (inactive).
In experiment [1], `CCn1c(=O)[nH]c2cc(Cl)c(Cl)cc21` (10 µM) yielded a morphology score of 0.171. Also, the SARS-CoV-2 infection rate in experiment [2] is 83.5% (inactive).
In turn, `N=C(N)NCCSSCCNC(=N)N` [guanidinoethyldisulfide-bicarbonate] (10 µM) registered a morphology score in experiment [1] of 0.0245. Moreover, the SARS-CoV-2 infection rate in experiment [2] was 107% (inactive).
In experiment [1], `NCc1c[nH]c(=S)n1[C@H]1CCc2c(F)cc(F)cc2C1` [nepicastat] (10 µM) gave a morphology score of -0.046. Moreover, the SARS-CoV-2 infection rate in experiment [2] is 104% (inactive).
On the same counts, the results for `Cc1ccc2c(-c3ccccc3)nc(=O)n(C(C)C)c2c1` [proquazone] (10 µM) are 0.0698 and 103% (inactive).
On the same counts, the results for `N#Cc1ccc(N2N=C3c4ccc(C(=O)O)cc4CC[C@@H]3[C@@H]2C2CCCC2)cc1Cl` (10 µM) are -0.174 and 108% (inactive).
In turn, `Cn1c(=O)c2[nH]cnc2n(C)c1=O` [aminophylline] (10 µM) showed a morphology score in experiment [1] of 0.187. The SARS-CoV-2 infection rate in experiment [2] was 95% (inactive).
In the same order, the values of `COC(=O)C1=C(C)NC(C)=C(C(=O)OC2CCCN(Cc3ccccc3)C2)C1c1cccc([N+](=O)[O-])c1` (centres undefined) [benidipine] (10 µM) are 0.0303 and 102% (inactive).
On to `CSC[C@H](N)C(=O)O` [S-methylcysteine] (10 µM), for which the morphology score in experiment [1] stood at 0.000717. Also, the SARS-CoV-2 infection rate in experiment [2] is 102% (inactive).
Compound `CC[C@@H]1Cn2c(c3nc(-c4ccccc4)nc-3n(C)c2=O)N1` (10 µM) registered a morphology score in experiment [1] of 0.14. Further, the SARS-CoV-2 infection rate in experiment [2] is 90.5% (inactive).
On the same counts, the results for `Cc1cc(C)cc(C(=O)N(C)[C@H](Cc2ccc(-c3ccccc3)cc2)C(=O)N[C@@H](Cc2c[nH]c3ccccc23)C(=O)O)c1` (10 µM) are 0.0271 and 95% (inactive).
For the compound `CC(C)NC(=N)NC(=N)Nc1ccc(Cl)cc1` [proguanil] (10 µM), the morphology score in experiment [1] is -0.0553. The SARS-CoV-2 infection rate in experiment [2] was 112% (inactive).
For the compound `CN1c2ccccc2C(=O)N2CCc3c([nH]c4ccccc34)C21` (stereo in doubt) [evodiamine] (10 µM), in experiment [1], the morphology score was -0.093. Also, the SARS-CoV-2 infection rate in experiment [2] is 100% (inactive).
In the same order, the values of `C=C1CC[C@@]2(O)[C@H]3Cc4ccc(O)c5c4[C@@]2(CCN3CC2CC2)[C@H]1O5` [nalmefene] (10 µM) are -0.0409 and 112% (inactive).
On the same counts, the results for `N[C@@H]1[C@H]2CN(c3nc4c(cc3F)c(=O)c(C(=O)O)cn4-c3ccc(F)cc3F)C[C@@H]12` [trovafloxacin] (10 µM) are 0.276 and 108% (inactive).
In the same order, the values of `C[C@]12CCC(=O)C=C1[C@@H]1C[C@@H]1[C@H]1[C@@H]3[C@@H]4C[C@@H]4[C@@]4(CCC(=O)O4)[C@@]3(C)CC[C@@H]12` [drospirenone] (10 µM) are 0.176 and 101% (inactive).
`CC(C)C(=O)Nc1ccc([N+](=O)[O-])c(C(F)(F)F)c1` [flutamide] (10 µM) returned a morphology score in experiment [1] of -0.24. For the same compound, the SARS-CoV-2 infection rate in experiment [2] is 112% (inactive).
In the same order, the values of `NC(=O)c1ccccc1O` [salicylamide] (10 µM) are -0.114 and 102% (inactive).
In the same order, the values of `CCC(C)(Oc1ccc(C2(c3ccc(OC(C)(CC)C(=O)O)cc3)CCCCC2)cc1)C(=O)O` (centres undefined) [clinofibrate] (10 µM) are 0.0154 and 112% (inactive).
In the same order, the values of `COc1cccc(-c2cc(=O)c3ccccc3o2)c1N` (10 µM) are -0.25 and 118% (inactive).
`O=C(O)c1ccc(CN2CCC(CN[C@@H]3C[C@H]3c3ccccc3)CC2)cc1` (10 µM): the morphology score in experiment [1] was 0.106. Besides, the SARS-CoV-2 infection rate in experiment [2] was 98% (inactive).
In the same order, the values of `c1cnc(SCc2cccnc2)nc1` [tasuldine] (10 µM) are 0.175 and 99.5% (inactive).
On the same counts, the results for `CN1CCCC(n2nc(Cc3ccc(Cl)cc3)c3ccccc3c2=O)CC1` (centres undefined) [azelastine] (10 µM) are 0.458 and 72% (inactive).
In the same order, the values of `C[C@@]1(CO)[C@H](O)CC[C@@]2(C)[C@H]1CC[C@H]1C[C@@H]3C[C@@]12CC[C@]3(O)CO` [aphidicolin] (0.833333 µM) are -0.0875 and 106% (inactive).
Compound `CNC(=O)c1cccc2cc(Oc3ccnc4cc(OCC5(N)CC5)c(OC)cc34)ccc12` [lucitanib] (10 µM) showed a morphology score in experiment [1] of 0.0362. Further, the SARS-CoV-2 infection rate in experiment [2] was 104% (inactive).
In the same order, the values of `CCN(CC)CCOc1ccc(/C(=C(\Cl)c2ccccc2)c2ccccc2)cc1` [clomifene] (0.833333 µM) are 0.172 and 96.5% (inactive).
On the same counts, the results for `CC(=O)OCC1=C(C(=O)O)N2C(=O)[C@@H](NC(=O)CCCC(N)C(=O)O)C2SC1` (some centres undefined) [cephalosporin-c-zn] (10 µM) are 0.00489 and 97% (inactive).
On the same counts, the results for `CC[C@H]1[C@@H](O)[C@@H]2[C@H](CC[C@]3(C)[C@@H]([C@H](C)CCOS(=O)(=O)O)CC[C@@H]23)[C@@]2(C)CC[C@@H](O)C[C@@H]12` (10 µM) are -0.0685 and 106% (inactive).
`CCn1c2ccccc2c2cc(CNCc3ccccc3OC)ccc21` (10 µM) yielded a morphology score in experiment [1] of 0.26. Besides, the SARS-CoV-2 infection rate in experiment [2] was 87% (inactive).
In the same order, the values of `Nc1ncnc2c1c(-c1cccc(OCc3ccccc3)c1)cn2C1CC(CN2CCCC2)C1` (stereo in doubt) (0.833333 µM) are 0.0762 and 92% (inactive).
In experiment [1], `CCCNC(C)C(=O)Nc1c(C)csc1C(=O)OC` (centres undefined) [articaine] (10 µM) came in with a morphology score of 0.0926. Besides, the SARS-CoV-2 infection rate in experiment [2] is 98% (inactive).
Regarding `COc1cc([S+](C)[O-])ccc1-c1nc2cccnc2[nH]1` (centres undefined) [sulmazole] (10 µM), the morphology score in experiment [1] amounted to 0.165. In addition, in experiment [2], the SARS-CoV-2 infection rate is 98.5% (inactive).
Turning to `C=CCc1ccc(O)c(-c2ccc(O)c(CC=C)c2)c1` [honokiol] (10 µM), in experiment [1], the morphology score was found to be 0.432. Besides, the SARS-CoV-2 infection rate in experiment [2] was 80.5% (inactive).
On the same counts, the results for `C[C@]12CCC(=O)C(O)=C1CC[C@@H]1[C@@H]2CC[C@]2(C)C(=O)CC[C@@H]12` [formestane] (10 µM) are -0.134 and 115% (inactive).
On the same counts, the results for `CCCCCS(=O)(=O)CCCCCCCCCCn1c(-c2ccc(O)cc2)c(C)c2cc(O)ccc21` (0.833333 µM) are 0.00616 and 102% (inactive).
In the same order, the values of `CC(C)(C)c1cc(C(C)(C)C)c2c(c1)C(O)(C(F)(F)F)C(=O)O2` (racemic) (10 µM) are 0.239 and 95.5% (inactive).
With `COc1cccc(Nc2c(C(N)=O)cnc3c(C)cc(S(=O)(=O)c4cccc(C(=O)N(C)C)c4)cc23)c1` (10 µM), the morphology score in experiment [1] came to 0.345. In addition, in experiment [2], the SARS-CoV-2 infection rate is 91% (inactive).
In experiment [1], `C[C@H](CCC(=O)O)[C@H]1CC[C@H]2[C@@H]3[C@H](O)C[C@@H]4C[C@H](O)CC[C@]4(C)[C@H]3C[C@H](O)[C@]12C` [cholic-acid] (10 µM) displayed a morphology score of 0.0109. The SARS-CoV-2 infection rate in experiment [2] is 110% (inactive).
On the same counts, the results for `O=c1[nH]c2ccccc2c(=O)n1CCCN1CCN(c2ccccc2)CC1` [pelanserin] (10 µM) are 0.0358 and 104% (inactive).
On the same counts, the results for `CN1[C@@H]2CC[C@H]1C[C@@H](OC(c1ccc(F)cc1)c1ccc(F)cc1)C2` [3-alpha-bis-(4-fluorophenyl)-methoxytropane] (10 µM) are 0.266 and 73% (inactive).
In turn, `CC(C)(C)NS(=O)(=O)c1cncc(-c2cc(F)c3nc(N)nn3c2)c1` (10 µM) came in with a morphology score in experiment [1] of 0.0263. The SARS-CoV-2 infection rate in experiment [2] is 104% (inactive).
On the same counts, the results for `CON` [methoxyamine] (10 µM) are 0.192 and 99% (inactive).
For the compound `Cc1cc(/C=C2\SC(=O)N(c3ccccc3)C2=O)c(C)n1-c1cccnc1` (10 µM), the morphology score in experiment [1] is -0.171. Moreover, the SARS-CoV-2 infection rate in experiment [2] is 102% (inactive).
In experiment [1], `CCCN1CCCC[C@H]1C(=O)Nc1c(C)cccc1C` [ropivacaine] (10 µM) came in with a morphology score of 0.0192. Also, in experiment [2], the SARS-CoV-2 infection rate is 104% (inactive).
On the same counts, the results for `CN(C)CCCN1c2ccccc2CCc2ccccc21` [imipramine] (10 µM) are -0.0385 and 92.5% (inactive).
In the same order, the values of `NC(=O)[C@@H](CCC(F)(F)F)N(Cc1ccc(-c2ncon2)cc1F)S(=O)(=O)c1ccc(Cl)cc1` [avagacestat] (10 µM) are 0.0806 and 108% (inactive).
The compound `O=C(c1c2ccccc2cc2ccccc12)N1CCC(N2CCC[C@@H](C(=O)N3CCOCC3)C2)CC1` (10 µM) yielded a morphology score in experiment [1] of 0.0309. Besides, the SARS-CoV-2 infection rate in experiment [2] is 93.5% (inactive).
